# Laboratory results from publication PMC7862700, “An all-to-all approach to the identification of sequence-specific readers for epigenetic DNA modifications on cytosine”.
# Assays:
# Assay in all cases: DAPPL (digital affinity profiling via proximity ligation, sequencing); 10 mM Tris-HCl pH 7.5, 50 mM NaCl, 1 mM DTT, 4% glycerol, room temperature, 30 min; GST-TFs on glutathione beads, 16-mer random dsDNA library, 0.1% formaldehyde crosslink after washing; high values mean tight binding
# [1] = target: T1, FLI1 (Homo sapiens, UniProt Q01543 1-452); conditions: protein: recombinant; tags: N-terminal GST; dsDNA, one strand shown
# T1 sequence: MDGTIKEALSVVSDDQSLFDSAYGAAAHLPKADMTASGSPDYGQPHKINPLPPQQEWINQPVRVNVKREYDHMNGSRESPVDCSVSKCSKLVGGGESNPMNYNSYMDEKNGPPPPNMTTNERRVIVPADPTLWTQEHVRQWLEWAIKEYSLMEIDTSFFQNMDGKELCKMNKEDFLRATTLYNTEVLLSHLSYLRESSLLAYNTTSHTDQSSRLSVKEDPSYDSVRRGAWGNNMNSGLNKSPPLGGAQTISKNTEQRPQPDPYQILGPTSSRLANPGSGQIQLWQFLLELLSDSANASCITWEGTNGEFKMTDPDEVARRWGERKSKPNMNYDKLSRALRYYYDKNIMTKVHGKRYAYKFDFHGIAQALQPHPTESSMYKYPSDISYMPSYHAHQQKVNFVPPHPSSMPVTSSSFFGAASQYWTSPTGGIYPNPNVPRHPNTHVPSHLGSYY
# Method in brief: (§1)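 Human transcription factors were made in yeast as GST fusions, captured on glutathione beads and barcoded with DNA. With a tag-only sample included, the pool was incubated with 200 nmole of a random double-stranded 16-mer DNA library in Tris/NaCl/DTT/glycerol buffer at room temperature for 30 min, then crosslinked with 0.1% formaldehyde after washing, ligated by proximity, amplified and sequenced. For binding signal, each hexamer's read frequency for a factor is divided by its frequency for the tag-only sample.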
# [2] = target: T2, ELK1 (Homo sapiens, UniProt P19419 1-428); conditions: protein: recombinant; tags: N-terminal GST; dsDNA, one strand shown
# T2 sequence: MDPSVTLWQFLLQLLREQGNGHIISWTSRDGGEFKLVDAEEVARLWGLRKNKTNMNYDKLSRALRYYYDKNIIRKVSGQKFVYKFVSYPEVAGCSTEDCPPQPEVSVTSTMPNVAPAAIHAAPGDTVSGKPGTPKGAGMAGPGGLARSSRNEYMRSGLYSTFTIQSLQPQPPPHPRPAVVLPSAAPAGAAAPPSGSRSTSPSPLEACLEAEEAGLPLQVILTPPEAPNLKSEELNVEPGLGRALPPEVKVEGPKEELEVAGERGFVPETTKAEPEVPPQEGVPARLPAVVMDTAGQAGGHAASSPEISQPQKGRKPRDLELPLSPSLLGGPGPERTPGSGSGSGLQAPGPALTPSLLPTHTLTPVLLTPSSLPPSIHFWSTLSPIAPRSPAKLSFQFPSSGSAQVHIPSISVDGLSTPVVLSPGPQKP
# Method in brief: as §1
# [3] = target: T3, GABPA (Homo sapiens, UniProt Q06546 1-454); conditions: protein: recombinant; tags: N-terminal GST; dsDNA, one strand shown
# T3 sequence: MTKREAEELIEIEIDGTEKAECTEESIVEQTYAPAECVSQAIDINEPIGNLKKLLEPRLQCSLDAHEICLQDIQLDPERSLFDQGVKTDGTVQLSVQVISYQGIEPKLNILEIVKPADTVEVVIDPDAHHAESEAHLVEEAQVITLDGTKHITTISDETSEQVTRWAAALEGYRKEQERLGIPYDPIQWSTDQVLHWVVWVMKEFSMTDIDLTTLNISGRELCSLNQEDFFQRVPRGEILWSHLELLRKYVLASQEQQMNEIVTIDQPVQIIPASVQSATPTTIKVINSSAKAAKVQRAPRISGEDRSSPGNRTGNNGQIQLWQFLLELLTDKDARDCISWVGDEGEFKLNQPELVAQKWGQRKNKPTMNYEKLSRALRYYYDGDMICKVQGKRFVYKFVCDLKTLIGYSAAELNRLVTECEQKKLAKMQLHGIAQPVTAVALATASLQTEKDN
# Method in brief: as §1
# [4] = target: T4, ERG (Homo sapiens, UniProt P11308 1-479); conditions: protein: recombinant; tags: N-terminal GST; dsDNA, one strand shown
# T4 sequence: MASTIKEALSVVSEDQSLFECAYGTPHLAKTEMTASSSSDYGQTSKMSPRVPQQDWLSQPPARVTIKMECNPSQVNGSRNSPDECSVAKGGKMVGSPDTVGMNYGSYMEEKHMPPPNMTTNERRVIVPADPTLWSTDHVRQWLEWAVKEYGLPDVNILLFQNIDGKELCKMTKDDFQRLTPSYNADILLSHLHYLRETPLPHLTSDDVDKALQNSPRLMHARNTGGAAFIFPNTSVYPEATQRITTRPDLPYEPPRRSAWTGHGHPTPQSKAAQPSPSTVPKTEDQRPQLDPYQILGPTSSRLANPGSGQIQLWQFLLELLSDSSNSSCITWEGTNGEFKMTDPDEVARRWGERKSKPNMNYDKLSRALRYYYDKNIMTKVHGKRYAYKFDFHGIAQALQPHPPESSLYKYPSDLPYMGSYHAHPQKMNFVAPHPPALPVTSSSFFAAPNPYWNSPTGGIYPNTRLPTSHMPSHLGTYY
# Method in brief: as §1
# [5] = target: ELF1 (Homo sapiens, UniProt P32519 1-619); conditions: protein: recombinant; tags: N-terminal GST; dsDNA, one strand shown
# Sequence of ELF1 (P32519 whole entry): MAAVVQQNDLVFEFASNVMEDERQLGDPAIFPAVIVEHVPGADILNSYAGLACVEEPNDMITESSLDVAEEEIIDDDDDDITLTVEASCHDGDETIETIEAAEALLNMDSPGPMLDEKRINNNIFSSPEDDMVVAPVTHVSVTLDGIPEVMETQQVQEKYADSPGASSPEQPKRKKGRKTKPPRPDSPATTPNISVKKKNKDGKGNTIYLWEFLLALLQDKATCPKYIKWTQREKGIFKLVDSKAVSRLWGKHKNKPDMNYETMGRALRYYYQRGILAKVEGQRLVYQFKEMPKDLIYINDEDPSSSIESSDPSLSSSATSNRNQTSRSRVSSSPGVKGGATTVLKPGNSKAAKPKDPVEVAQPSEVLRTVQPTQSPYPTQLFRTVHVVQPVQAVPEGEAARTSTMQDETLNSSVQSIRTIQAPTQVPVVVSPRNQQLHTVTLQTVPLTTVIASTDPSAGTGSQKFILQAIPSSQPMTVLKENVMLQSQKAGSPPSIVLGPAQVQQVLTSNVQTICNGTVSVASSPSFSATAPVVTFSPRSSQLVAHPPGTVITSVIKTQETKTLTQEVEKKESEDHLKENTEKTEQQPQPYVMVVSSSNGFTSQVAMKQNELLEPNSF
# Method in brief: as §1
# [6] = target: T5, EHF (Homo sapiens, UniProt Q9NZC4 1-300); conditions: protein: recombinant; tags: N-terminal GST; dsDNA, one strand shown
# T5 sequence: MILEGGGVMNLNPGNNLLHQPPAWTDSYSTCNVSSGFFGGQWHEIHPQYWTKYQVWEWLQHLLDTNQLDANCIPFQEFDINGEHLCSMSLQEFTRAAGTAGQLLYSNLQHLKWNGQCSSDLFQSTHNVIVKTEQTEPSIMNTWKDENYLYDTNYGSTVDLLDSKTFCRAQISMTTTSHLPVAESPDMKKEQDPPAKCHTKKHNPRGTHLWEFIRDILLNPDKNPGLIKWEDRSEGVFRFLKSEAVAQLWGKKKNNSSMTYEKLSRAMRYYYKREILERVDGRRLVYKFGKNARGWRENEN
# Method in brief: as §1
# [7] = target: SPI1 (Homo sapiens, UniProt P17947 1-270); conditions: protein: recombinant; tags: N-terminal GST; dsDNA, one strand shown
# Method in brief: as §1
# [8] = target: SPIB (Homo sapiens, UniProt Q01892 1-262); conditions: protein: recombinant; tags: N-terminal GST; dsDNA, one strand shown
# Sequence of SPIB (Q01892 whole entry): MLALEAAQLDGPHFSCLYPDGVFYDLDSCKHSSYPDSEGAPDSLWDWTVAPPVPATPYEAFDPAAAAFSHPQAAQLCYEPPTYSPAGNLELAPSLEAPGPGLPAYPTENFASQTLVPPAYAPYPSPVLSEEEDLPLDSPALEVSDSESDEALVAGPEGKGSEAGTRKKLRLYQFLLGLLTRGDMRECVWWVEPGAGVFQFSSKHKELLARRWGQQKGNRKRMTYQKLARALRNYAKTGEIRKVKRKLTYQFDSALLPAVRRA
# Method in brief: as §1
# [9] = target: T6, ELK3 (Homo sapiens, UniProt P41970 1-407); conditions: protein: recombinant; tags: N-terminal GST; dsDNA, one strand shown
# T6 sequence: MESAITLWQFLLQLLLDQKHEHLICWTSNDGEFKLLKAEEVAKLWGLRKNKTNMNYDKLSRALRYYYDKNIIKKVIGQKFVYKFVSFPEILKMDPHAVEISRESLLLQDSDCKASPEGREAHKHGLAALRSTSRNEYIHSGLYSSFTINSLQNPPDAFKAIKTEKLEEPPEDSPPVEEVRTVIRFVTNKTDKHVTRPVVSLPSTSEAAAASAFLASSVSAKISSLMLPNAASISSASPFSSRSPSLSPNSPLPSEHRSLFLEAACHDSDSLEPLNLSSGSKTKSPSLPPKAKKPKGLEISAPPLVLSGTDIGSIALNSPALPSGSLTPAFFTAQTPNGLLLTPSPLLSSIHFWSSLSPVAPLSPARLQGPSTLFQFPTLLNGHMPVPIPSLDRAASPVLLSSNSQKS
# Method in brief: as §1
# [10] = target: T7, FEV (Homo sapiens, UniProt Q99581 1-238); conditions: protein: recombinant; tags: N-terminal GST; dsDNA, one strand shown
# T7 sequence: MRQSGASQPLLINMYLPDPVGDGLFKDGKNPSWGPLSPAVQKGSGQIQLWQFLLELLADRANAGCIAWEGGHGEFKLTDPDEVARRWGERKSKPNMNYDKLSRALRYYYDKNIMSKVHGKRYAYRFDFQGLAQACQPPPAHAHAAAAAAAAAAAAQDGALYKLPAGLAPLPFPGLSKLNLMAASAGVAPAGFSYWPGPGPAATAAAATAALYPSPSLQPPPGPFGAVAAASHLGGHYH
# Method in brief: as §1
# [11] = target: ETV5 (Homo sapiens, UniProt P41161 1-510); conditions: protein: recombinant; tags: N-terminal GST; dsDNA, one strand shown
# Sequence of ETV5 (P41161 whole entry): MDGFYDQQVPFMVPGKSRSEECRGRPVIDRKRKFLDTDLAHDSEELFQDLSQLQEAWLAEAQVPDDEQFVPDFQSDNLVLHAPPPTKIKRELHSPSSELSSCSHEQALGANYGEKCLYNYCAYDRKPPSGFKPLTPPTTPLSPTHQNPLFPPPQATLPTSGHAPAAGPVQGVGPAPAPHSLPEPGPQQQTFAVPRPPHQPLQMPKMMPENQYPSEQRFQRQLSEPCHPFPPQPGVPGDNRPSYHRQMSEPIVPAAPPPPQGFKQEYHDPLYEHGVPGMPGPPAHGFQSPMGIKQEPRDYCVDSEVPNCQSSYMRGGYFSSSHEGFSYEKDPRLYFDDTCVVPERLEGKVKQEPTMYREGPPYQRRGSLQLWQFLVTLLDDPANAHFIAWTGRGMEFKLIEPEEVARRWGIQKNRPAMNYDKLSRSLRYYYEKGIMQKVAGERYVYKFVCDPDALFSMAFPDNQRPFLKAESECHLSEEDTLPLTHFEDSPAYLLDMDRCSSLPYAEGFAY
# Method in brief: as §1
# [12] = target: HSF1 (Homo sapiens, UniProt Q00613 1-529); conditions: protein: recombinant; tags: N-terminal GST; chain copies: 3; dsDNA, one strand shown
# Sequence of HSF1 (Q00613 whole entry): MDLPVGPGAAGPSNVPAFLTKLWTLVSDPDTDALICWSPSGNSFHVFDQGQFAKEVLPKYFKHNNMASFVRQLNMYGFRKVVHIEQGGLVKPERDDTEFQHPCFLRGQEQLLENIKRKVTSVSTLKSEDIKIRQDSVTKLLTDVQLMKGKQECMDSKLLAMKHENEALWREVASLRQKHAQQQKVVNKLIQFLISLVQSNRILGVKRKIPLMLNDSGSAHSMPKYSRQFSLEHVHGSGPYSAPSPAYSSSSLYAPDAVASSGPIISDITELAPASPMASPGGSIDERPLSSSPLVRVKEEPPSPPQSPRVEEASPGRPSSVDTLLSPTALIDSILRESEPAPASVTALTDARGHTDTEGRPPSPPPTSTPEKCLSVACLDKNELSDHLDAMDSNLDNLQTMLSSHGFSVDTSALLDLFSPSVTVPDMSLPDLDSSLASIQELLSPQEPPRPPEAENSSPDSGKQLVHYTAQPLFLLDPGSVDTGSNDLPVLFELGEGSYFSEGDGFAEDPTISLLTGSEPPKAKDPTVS
# Method in brief: as §1
# [13] = target: T8, SPIC (Homo sapiens, UniProt Q8N5J4 1-248); conditions: protein: recombinant; tags: N-terminal GST; dsDNA, one strand shown
# T8 sequence: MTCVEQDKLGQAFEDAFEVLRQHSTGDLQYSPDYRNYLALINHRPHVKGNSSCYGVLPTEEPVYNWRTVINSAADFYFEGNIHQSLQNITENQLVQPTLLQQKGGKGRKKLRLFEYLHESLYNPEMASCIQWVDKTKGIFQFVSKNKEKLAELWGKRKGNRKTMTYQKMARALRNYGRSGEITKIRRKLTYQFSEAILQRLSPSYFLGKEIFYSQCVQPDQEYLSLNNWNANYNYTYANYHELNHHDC
# Method in brief: as §1
# [14] = target: ELF4 (Homo sapiens, UniProt Q99607 1-663); conditions: protein: recombinant; tags: N-terminal GST; dsDNA, one strand shown
# Sequence of ELF4 (Q99607 whole entry): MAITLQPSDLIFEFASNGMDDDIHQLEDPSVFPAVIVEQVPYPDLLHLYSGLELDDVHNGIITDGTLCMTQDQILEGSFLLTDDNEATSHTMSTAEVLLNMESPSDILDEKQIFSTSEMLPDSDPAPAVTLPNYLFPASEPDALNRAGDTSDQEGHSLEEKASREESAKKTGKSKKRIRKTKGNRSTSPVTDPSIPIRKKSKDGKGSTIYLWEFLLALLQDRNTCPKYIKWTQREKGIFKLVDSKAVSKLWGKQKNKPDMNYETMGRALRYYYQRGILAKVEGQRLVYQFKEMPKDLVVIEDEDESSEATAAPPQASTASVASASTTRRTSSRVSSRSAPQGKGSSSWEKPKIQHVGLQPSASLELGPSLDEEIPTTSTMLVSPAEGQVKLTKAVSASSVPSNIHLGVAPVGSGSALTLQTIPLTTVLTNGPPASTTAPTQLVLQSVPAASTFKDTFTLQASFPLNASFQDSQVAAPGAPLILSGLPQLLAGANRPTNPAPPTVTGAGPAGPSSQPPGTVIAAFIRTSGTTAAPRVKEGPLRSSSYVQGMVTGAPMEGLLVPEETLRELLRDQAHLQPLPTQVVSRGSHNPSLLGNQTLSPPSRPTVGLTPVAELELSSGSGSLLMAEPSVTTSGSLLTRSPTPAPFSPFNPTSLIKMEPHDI
# Method in brief: as §1
# [15] = target: T9, ELK4 (Homo sapiens, UniProt P28324-2 1-405); conditions: protein: recombinant; tags: N-terminal GST; dsDNA, one strand shown
# T9 sequence: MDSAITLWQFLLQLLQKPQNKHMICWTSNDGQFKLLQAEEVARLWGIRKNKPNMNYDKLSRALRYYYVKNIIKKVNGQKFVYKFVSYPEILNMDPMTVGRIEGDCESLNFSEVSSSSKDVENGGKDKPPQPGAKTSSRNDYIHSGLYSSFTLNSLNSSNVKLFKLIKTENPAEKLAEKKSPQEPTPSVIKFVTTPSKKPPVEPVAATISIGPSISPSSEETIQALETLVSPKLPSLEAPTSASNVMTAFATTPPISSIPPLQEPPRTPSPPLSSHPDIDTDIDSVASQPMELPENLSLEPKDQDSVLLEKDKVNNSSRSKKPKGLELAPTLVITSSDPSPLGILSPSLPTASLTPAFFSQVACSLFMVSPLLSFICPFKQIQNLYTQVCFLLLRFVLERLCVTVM
# Method in brief: as §1
# [16] = target: T10, ETV2 (Homo sapiens, UniProt O00321 1-342); conditions: protein: recombinant; tags: N-terminal GST; dsDNA, one strand shown
# T10 sequence: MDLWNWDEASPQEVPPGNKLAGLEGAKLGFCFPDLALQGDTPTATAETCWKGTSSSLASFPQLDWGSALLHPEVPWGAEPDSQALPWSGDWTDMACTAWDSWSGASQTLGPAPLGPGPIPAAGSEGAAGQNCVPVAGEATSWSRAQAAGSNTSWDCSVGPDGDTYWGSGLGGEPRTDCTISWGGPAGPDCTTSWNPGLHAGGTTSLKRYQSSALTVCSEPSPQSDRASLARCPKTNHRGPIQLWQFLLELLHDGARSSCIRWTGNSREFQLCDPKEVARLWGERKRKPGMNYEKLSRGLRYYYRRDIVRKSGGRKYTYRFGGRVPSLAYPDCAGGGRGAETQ
# Method in brief: as §1
# [17] = target: T11, ELF3 (Homo sapiens, UniProt P78545 1-371); conditions: protein: recombinant; tags: N-terminal GST; dsDNA, one strand shown
# T11 sequence: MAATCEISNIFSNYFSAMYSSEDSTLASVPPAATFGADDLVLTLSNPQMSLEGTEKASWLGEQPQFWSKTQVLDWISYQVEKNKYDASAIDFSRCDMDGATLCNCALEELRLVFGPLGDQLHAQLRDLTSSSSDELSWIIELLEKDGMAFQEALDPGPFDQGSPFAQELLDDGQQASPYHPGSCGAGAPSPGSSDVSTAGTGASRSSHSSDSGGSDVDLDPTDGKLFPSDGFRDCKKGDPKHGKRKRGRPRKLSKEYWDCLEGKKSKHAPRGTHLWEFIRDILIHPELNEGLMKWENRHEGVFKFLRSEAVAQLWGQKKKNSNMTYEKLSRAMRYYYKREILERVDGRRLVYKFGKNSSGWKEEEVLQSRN
# Method in brief: as §1
# [18] = target: CRX (Homo sapiens, UniProt O43186 1-299); conditions: protein: recombinant; tags: N-terminal GST; dsDNA, one strand shown
# Sequence of CRX (O43186 whole entry): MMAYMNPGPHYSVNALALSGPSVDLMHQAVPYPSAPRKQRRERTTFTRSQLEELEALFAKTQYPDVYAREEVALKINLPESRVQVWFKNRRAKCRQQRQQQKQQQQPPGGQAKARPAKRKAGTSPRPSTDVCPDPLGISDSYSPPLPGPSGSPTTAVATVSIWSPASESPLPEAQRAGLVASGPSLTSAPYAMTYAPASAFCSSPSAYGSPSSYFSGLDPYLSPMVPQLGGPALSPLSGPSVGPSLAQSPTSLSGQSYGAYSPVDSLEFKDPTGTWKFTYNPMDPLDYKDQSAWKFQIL
# Method in brief: as §1
# [19] = target: ETV1 (Homo sapiens, UniProt P50549 1-477); conditions: protein: recombinant; tags: N-terminal GST; dsDNA, one strand shown
# Sequence of ETV1 (P50549 whole entry): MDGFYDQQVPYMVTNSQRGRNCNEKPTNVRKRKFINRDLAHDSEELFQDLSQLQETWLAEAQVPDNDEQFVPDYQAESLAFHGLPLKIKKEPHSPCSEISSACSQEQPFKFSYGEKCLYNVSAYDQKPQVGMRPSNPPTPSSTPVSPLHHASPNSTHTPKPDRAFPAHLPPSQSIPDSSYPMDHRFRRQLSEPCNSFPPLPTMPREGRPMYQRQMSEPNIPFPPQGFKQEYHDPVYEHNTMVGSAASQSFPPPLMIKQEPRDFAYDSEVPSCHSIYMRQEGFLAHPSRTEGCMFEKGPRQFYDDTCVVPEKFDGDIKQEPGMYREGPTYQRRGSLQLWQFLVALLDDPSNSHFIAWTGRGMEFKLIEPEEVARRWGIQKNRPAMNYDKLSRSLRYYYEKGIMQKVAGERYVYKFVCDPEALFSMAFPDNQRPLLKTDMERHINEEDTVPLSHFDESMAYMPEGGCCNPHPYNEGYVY
# Method in brief: as §1
sequence,measurement,setting,value
AAATTA,binding signal,[1],"1.27 fold enrichment (6-mer frequency, TF over GST control)"
same,binding signal,[2],"1.18 fold enrichment (6-mer frequency, TF over GST control)"
same,binding signal,[3],"1.29 fold enrichment (6-mer frequency, TF over GST control)"
same,binding signal,[4],"1.28 fold enrichment (6-mer frequency, TF over GST control)"
same,binding signal,[5],"1.29 fold enrichment (6-mer frequency, TF over GST control)"
same,binding signal,[6],"1.19 fold enrichment (6-mer frequency, TF over GST control)"
same,binding signal,[7],"1.22 fold enrichment (6-mer frequency, TF over GST control)"
same,binding signal,[8],"1.26 fold enrichment (6-mer frequency, TF over GST control)"
same,binding signal,[9],"1.29 fold enrichment (6-mer frequency, TF over GST control)"
same,binding signal,[10],"1.19 fold enrichment (6-mer frequency, TF over GST control)"
same,binding signal,[11],"1.26 fold enrichment (6-mer frequency, TF over GST control)"
same,binding signal,[12],"1.44 fold enrichment (6-mer frequency, TF over GST control)"
same,binding signal,[13],"1.21 fold enrichment (6-mer frequency, TF over GST control)"
same,binding signal,[14],"1.23 fold enrichment (6-mer frequency, TF over GST control)"
same,binding signal,[15],"1.28 fold enrichment (6-mer frequency, TF over GST control)"
same,binding signal,[16],"1.4 fold enrichment (6-mer frequency, TF over GST control)"
same,binding signal,[17],"1.31 fold enrichment (6-mer frequency, TF over GST control)"
same,binding signal,[18],"1.65 fold enrichment (6-mer frequency, TF over GST control)"
same,binding signal,[19],"1.2 fold enrichment (6-mer frequency, TF over GST control)"
